Results reported in PubChem BioAssay (NCI).
The panel holds about 83,000 compounds, 20% with a hit somewhere; the sample as a whole holds those more often.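 Percent growth is the endpoint: 0 to 100 indicates growth inhibition (40 means 60% inhibition), 0 means no net growth, and negative values indicate cell death.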 Unmarked numbers belong to inactive results. Activity calls are given as the source filed them. The calls were made as follows: active = growth percent below 10; inactive = the rest.

Tests used:
Test in all cases: NCI-60 one-dose screen, 48 h (100 = growth as untreated, 0 = no growth, -100 = all killed)
Conditions in all cases: 10 µM unless noted
NCI-H23 lung = system: NCI-H23 lung
NCI-H226 lung = system: NCI-H226 lung
NCI-H322M lung = system: NCI-H322M lung
HOP-62 NSCLC = system: HOP-62 NSCLC
NCI-H460 lung = system: NCI-H460 lung
HOP-92 NSCLC = system: HOP-92 NSCLC
NCI-H522 lung = system: NCI-H522 lung
A549/ATCC NSCLC = system: A549/ATCC NSCLC
786-0 renal = system: 786-0 renal
COLO 205 colon = system: COLO 205 colon
DU-145 prostate = system: DU-145 prostate
K-562 leukemia = system: K-562 leukemia
MALME-3M melanoma = system: MALME-3M melanoma
MDA-MB-231 breast = system: MDA-MB-231 breast
RXF 393 renal = system: RXF 393 renal
SF-268 CNS = system: SF-268 CNS
SF-295 CNS = system: SF-295 CNS
SF-539 CNS = system: SF-539 CNS
UACC-257 melanoma = system: UACC-257 melanoma
M14 melanoma = system: M14 melanoma

| SMILES | growth (NCI-H23 lung) | growth (NCI-H226 lung) [%] | growth (NCI-H322M lung) | growth (HOP-62 NSCLC) [%] | growth (NCI-H460 lung) | growth (HOP-92 NSCLC) | growth (NCI-H522 lung) | growth (A549/ATCC NSCLC) [%] | growth (786-0 renal) [%] | growth (COLO 205 colon) [%] | growth (DU-145 prostate) [%] | growth (K-562 leukemia) | growth (MALME-3M melanoma) | growth (MDA-MB-231 breast) [%] | growth (RXF 393 renal) [%] | growth (SF-268 CNS) [%] | growth (SF-295 CNS) [%] | growth (SF-539 CNS) [%] | growth (UACC-257 melanoma) [%] | growth (M14 melanoma) |
| --- | --- | --- | --- | --- | --- | --- | --- | --- | --- | --- | --- | --- | --- | --- | --- | --- | --- | --- | --- | --- |
| N#C/C(=N\Nc1ccccc1)C(=O)Nc1cc(-c2ccccc2)nn1-c1ccccc1 | 6.94% (active) | 25.6 | 8.62% (active) | 52.8 | 6.6% (active) | -18.6% (active) | 15.4% | 30.4 | 50.5 | 48.4 | 51.5 | 25.9% | 4.67% (active) | 26.1 | 36.9 | 22.9 | 11.4 | 40.4 | 12.3 | 33.7% |
| C/C(=C(\c1ccc(OCCCN(C)C)cc1)c1ccc(OC(=O)Cc2ccccc2)cc1)c1ccc(Cl)cc1 | 84.6% | 100 | 86.8% | 78.9 | 40.8% | 51.8% | 67.2% | 63.3 | 68.3 | 50.6 | 80.7 | 0.63% (active) | 87.6% | 68.4 | 69.7 | 77.4 | 79.1 | 82 | 91.5 | 7.02% (active) |
| COc1ccc(C2=NN3C(C2)c2cc(Br)ccc2OC3c2ccncc2)cc1 (stereo not given) | 81.8% | 92.7 | 76.4% | 79.9 | 59.4% | 82.7% | 60% | 71.7 | 92.6 | 110 | 96.4 | 74.8% | 94% | 85 | 95.4 | 66.2 | 86.5 | 86.2 | 86.2 | 86.8% |
| O=C1N/C(=N/N=C(c2ccccc2)c2ccccc2)S/C1=C\c1ccc(Br)cc1 | 94.1% | 84.7 | 95% | 98.1 | 98.4% | 92.3% | 69.6% | 74.7 | 98 | 104 | 107 | 89.6% | 97.7% | 94.6 | 107 | 99.3 | 96.1 | 110 | 83.5 | 91.8% |
| CC1=C(C(=O)c2ccccc2)C(c2ccc3c(c2)OCO3)NC(=S)N1 (stereo not given) | 48% | 66.5 | 67.7% | 51.8 | 8.05% (active) | 92.3% | 38.3% | 40.3 | 58.9 | 47.6 | 78.7 | 24.6% | 54.5% | 79.1 | 59.5 | 75.8 | 51.2 | 36.4 | 57.2 | 34.6% |
| CCOC(=O)c1c(Nc2nc3ccccc3s2)sc2c1CCC(=O)C2 | 26.3% | 91.9 | 85% | 66.4 | 34% | 85.4% | 8.13% (active) | 68.8 | 66 | 65.9 | 84.8 | 10.2% | 93.9% | 79.4 | 83.6 | 71 | 86.3 | 46.8 | 92.7 | 58.6% |
| COC(=O)c1nc(-c2ccccc2)oc1S(=O)(=O)NCC(c1ccc(Cl)cc1)N1CCCCC1 (stereo not given) | 84.4% | 88.5 | 97.2% | 90.9 | 85.6% | 48.8% | 25.6% | 85.3 | 59.8 | 72.1 | 97.9 | 9.15% (active) | 99.1% | 72.2 | 82.7 | 82.5 | 102 | 88.1 | 88 | 38% |
| C/C=C(/C)C(=O)O[C@@H]1CC(C)(C)CC2C34OC(=O)[C@@]21CC[C@@]3(C)[C@]1(C)CCC2C(C)(C)C(=O)CC[C@]2(C)C1C[C@@H]4O (stereo not given in full) | 73.5% | 58.6 | 70.2% | 74.3 | 42.4% | 2.1% (active) | 72.1% | 63.1 | 74.7 | 56.1 | 77.9 | 28.8% | 85% | 58.4 | 76 | 73.4 | 78.4 | 52.1 | 64.6 | 52.4% |
